Measurements as given in the supplement of paper PMC6555819.

Assays:
Assay in all cases: PBM binding z-score (relative to random genomic background probes); higher = stronger binding; sequences stand for … in GC…GCGATTGACAGCGTAGAATGAAGG
[1] = test system: FXR:RXRa (NR concentration 270 nM, RXRa partner concentration 90 nM)
Summary of the method: (§1)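 Binding z-scores take random background probes as their reference. They come from custom Agilent 4×180K protein-binding microarrays incubated 1 h with ligand-free nuclear receptor dimers, with antibodies against each partner (one per run) detecting binding. Scanned fluorescence was regression-normalized.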

[2] = test system: LXRa:RXRa (NR concentration 270 nM, RXRa partner concentration 90 nM)
Summary of the method: as §1

[3] = test system: LXRa homodimer (NR concentration 270 nM)
Summary of the method: as §1

[4] = test system: LXRb:RXRa (NR concentration 270 nM, RXRa partner concentration 90 nM)
Summary of the method: as §1

[5] = test system: LXRb homodimer (NR concentration 270 nM)
Summary of the method: as §1

[6] = test system: PPARa:RXRa (NR concentration 270 nM, RXRa partner concentration 90 nM)
Summary of the method: as §1

[7] = test system: PPARg:RXRa (NR concentration 180 nM, RXRa partner concentration 90 nM)
Summary of the method: as §1

[8] = test system: PPARg:RXRa 270nM:90nM, anti-RXR (NR concentration 270 nM, RXRa partner concentration 90 nM)
Summary of the method: as §1

[9] = test system: PPARg:RXRa 30nM:10nM, anti-RXR (NR concentration 30 nM, RXRa partner concentration 10 nM)
Summary of the method: as §1

[10] = test system: PPARg:RXRa 90nM:30nM, anti-RXR (NR concentration 90 nM, RXRa partner concentration 30 nM)
Summary of the method: as §1

[11] = test system: PPARg:RXRa DBDmut IVT, anti-RXR (DBD mutation: RXRa K156A/R161A, NR concentration 270 nM, RXRa partner concentration 90 nM)
Summary of the method: as §1

[12] = test system: PPARg:RXRa IVT, anti-PPARg (NR concentration 270 nM, RXRa partner concentration 90 nM)
Summary of the method: as §1

[13] = test system: PPARg DBDmut:RXRa IVT, anti-PPARg (DBD mutation: PPARg1 K132A/R137A, NR concentration 270 nM, RXRa partner concentration 90 nM)
Summary of the method: as §1

[14] = test system: PPARg DBDmut IVT, anti-PPARg (DBD mutation: PPARg1 K132A/R137A, NR concentration 270 nM)
Summary of the method: as §1

[15] = test system: PPARg homodimer (NR concentration 180 nM)
Summary of the method: as §1

[16] = test system: PXR:RXRa (NR concentration 270 nM, RXRa partner concentration 90 nM)
Summary of the method: as §1

[17] = test system: PXR homodimer (NR concentration 270 nM)
Summary of the method: as §1

[18] = test system: RARa:RXR (NR concentration 270 nM, RXRa partner concentration 90 nM)
Summary of the method: as §1

[19] = test system: RARa homodimer (NR concentration 270 nM)
Summary of the method: as §1

[20] = test system: RARb:RXRa (NR concentration 270 nM, RXRa partner concentration 90 nM)
Summary of the method: as §1

Sequence | PBM binding z-score [1] | PBM binding z-score [2] | PBM binding z-score [3] | PBM binding z-score [4] | PBM binding z-score [5] | PBM binding z-score [6] | PBM binding z-score [7] | PBM binding z-score [8] | PBM binding z-score [9] | PBM binding z-score [10] | PBM binding z-score [11] | PBM binding z-score [12] | PBM binding z-score [13] | PBM binding z-score [14] | PBM binding z-score [15] | PBM binding z-score [16] | PBM binding z-score [17] | PBM binding z-score [18] | PBM binding z-score [19] | PBM binding z-score [20]
CCCACTGGGCCATTCAGAGGTCATTGATCATATG | 2.54 | 4.33 | 5.65 | 3.72 | 0.313 | 3.79 | 2.37 | 3.28 | 0.826 | 2.27 | 3.42 | 4.55 | 0.045 | -0.746 | 1.93 | 4.67 | 2 | 4.2 | 0.72 | 2.96
ATCTAAAGGTCGAAGGTGAGTATACCCACCCGAA | 4.51 | 4.47 | 0.846 | 3.2 | 1.12 | 4.71 | 5.11 | 5.19 | 2.76 | 4.36 | 0.448 | 2.65 | 1.07 | 0.686 | 1.22 | 2.87 | 0.401 | 4.15 | 0.981 | 3.76
CCTACTGGGCCATGAAAGGTCATTGATTCAGTGA | 3.25 | 4.74 | 4.74 | 3.86 | 0.00492 | 4.16 | 2.9 | 4.17 | 1.44 | 3.24 | 4.45 | 4.58 | 0.322 | 0.328 | 3.71 | 5.2 | 1.71 | 5.37 | 1.41 | 3.62
TAGCCTAGGTCAAGCGGGCCAGTATAGTGTCGGC | 4.12 | 3.15 | 0.0899 | 1.78 | -0.385 | 3.62 | 2.12 | 2.59 | 0.103 | 1.32 | 2.36 | 2.99 | -0.422 | -0.858 | 0.96 | 1.38 | -0.618 | 2.42 | -0.521 | 4.04
AGTCAAAGTTCATCTAGGTATCGTAAGATATGCT | 6.52 | 5.79 | 5.29 | 3.63 | 2.09 | 4.52 | 6.38 | 5.82 | 3.16 | 5.19 | 0.0537 | 2.59 | 0.906 | 0.493 | 2.49 | 5.11 | 5.44 | 3.62 | 1.32 | 4.95
CAAACTAGGTCACAGAGGGCAAAGTCCGTGCGTA | 5.08 | 4.6 | 2.26 | 3.61 | 0.517 | 5.45 | 8.81 | 7.31 | 5.42 | 7.28 | 8.48 | 8.83 | 5.61 | 4.71 | 1.95 | 4.26 | 4.07 | 3.86 | 0.666 | 4.54
CCTGCTAGGTCAATGGTCAGCTCAAGCAGCTCGC | 3.28 | 2.16 | -0.232 | 1.42 | 0.134 | 3.19 | 4.54 | 5.03 | 2.8 | 5.14 | 4.38 | 4.13 | 2.6 | -0.398 | 1.12 | 0.974 | -0.482 | 1.88 | -0.428 | 3.79
ACTAGTTGGTCAGCTGAGGTCACACACAATTCGG | 4.25 | 3.46 | 1.96 | 3.8 | 0.66 | 3.89 | 1.97 | 2.31 | 0.854 | 1.58 | 1.96 | 3.06 | 0.93 | 1.21 | 2.63 | 5.47 | 2.09 | 4.69 | 2.64 | 3.79
TCTAGCTGGTCAAAGGTCACACACTCGAAATGCG | 5.6 | 6.17 | 3.41 | 5.31 | 0.629 | 6.34 | 10.5 | 9.37 | 9.91 | 10.1 | 2.35 | 5.48 | 0.807 | 1.12 | 4.18 | 6.12 | 0.771 | 7.74 | 2.13 | 4.89
CTTAGTTGGTCAAGGTCACACACGCTATAGGTAC | 4.69 | 4.17 | 2.15 | 4.03 | 1.14 | 4.51 | 4.28 | 4.71 | 2.33 | 3.77 | 4 | 4.92 | 0.864 | 1.4 | 2.76 | 4.35 | 2.79 | 4.4 | 2.07 | 4.35
CAAACTAGGTCACGAAAGGTCAAAGCCGAATGAC | 7.72 | 8.31 | 8.03 | 7.21 | 2.38 | 6.89 | 10.6 | 8.43 | 7.38 | 8.99 | 8.59 | 8.71 | 2.62 | 1.68 | 7.54 | 6.89 | 3.03 | 7.57 | 4.36 | 5.74
GCTGCTAGGTCAACTGATGGTGAGCTAAAGCTCG | 4.47 | 2.63 | -0.169 | 1.71 | -0.179 | 3.57 | 2.57 | 3.02 | 0.564 | 2.06 | 5.09 | 4.15 | -0.747 | -0.586 | 1.16 | 1.22 | -0.899 | 2.11 | -0.283 | 4.28
TGTCAAAGCTCAAAGGTAACGTAAGTATCCACAC | 0.08 | -0.0986 | -0.625 | 0.416 | -0.838 | 1.04 | 1.25 | 1.81 | 0.686 | 1.43 | -0.538 | 0.996 | 0.525 | 0.434 | -0.0175 | 0.078 | -0.43 | 0.683 | -0.12 | 0.692
CGTCCAAGGTCACCAGGTCAGTGAAAGCGACGTG | 7.52 | 5.47 | 1.42 | 4.08 | 0.282 | 6.01 | 7.61 | 6.88 | 3.48 | 5.87 | 4.53 | 5.56 | 0.432 | -0.2 | 5.06 | 5.13 | 1.21 | 6.39 | 2.58 | 5.42
